“And” between values parts separate entries of the source, which are not always exact repeats. Identical values can stand only once. The source made the active and inactive calls. Unless noted, the call rests on the fitted dose curve; in most records, active means well fitted curve in the direction sought with a large enough effect in the repeat runs; inconclusive means weak or mixed curves; inactive means no such curve, though single readings can be large; an effect the other way counts as inactive or inconclusive.
What was measured:
[1] = qHTS assay for identifying genotoxic compounds that show differential cytotoxicity against isogenic chicken DT40 cell lines with known DNA damage response pathways - wild type cell line (AID 743012); further: nearly all actives have a fitted effect of over 60% in size; further: potency means the concentration at half of the fitted maximal effect
Procedure, shortened: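 First, wild type DT40 cells were plated at 300 per well and equilibrated about 0.5 h at 37 C/5% CO2. Next, compounds in DMSO were added and exposure lasted 40 h. Finally, CellTiter-Glo was added for 30 min at room temperature and luminescence recorded.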

[2] = qHTS assay for identifying genotoxic compounds that show differential cytotoxicity against isogenic chicken DT40 cell lines with known DNA damage response pathways - Rev3 mutant cell line (AID 743014); further: nearly all actives have a fitted effect of over 55% in size; further: potency means the concentration at half of the fitted maximal effect
[3] = qHTS assay to identify small molecule antagonists of the androgen receptor (AR) signaling pathway - cell viability counter screen (AID 743033; further: nearly all actives have a fitted effect of over 45% in size; further: potency means the concentration at half of the fitted maximal effect)
[4] = qHTS assay to identify small molecule antagonists of the androgen receptor (AR) signaling pathway using the MDA cell line - cell viability counter screen (AID 743041; further: nearly all actives have a fitted effect of over 45% in size; further: potency means the concentration at half of the fitted maximal effect)
Procedure, shortened: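 R1881-driven MDA-kb2 AR-luc cells, 3,000/well, were dosed with library compounds for 16 h; cell health came from CellTiter-Fluor fluorescence in the reporter wells.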

[5] = qHTS assay to identify small molecule antagonists of the thyroid receptor (TR) signaling pathway - cell viability counter screen (AID 743064); further: potency means the concentration at half of the fitted maximal effect; nearly all actives have a fitted effect of over 50% in size
Procedure, shortened: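 Counter screen for cytotoxicity: compound plus T3 (1 nM final) on GH3.TRE-Luc cells, 23.5 h at 37 °C, then fluorescence viability readout with CellTiter-Fluor.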

[6] = system: thyroid hormone receptor (rat, GH3 cells); test: qHTS assay to identify small molecule agonists of the thyroid receptor (TR) signaling pathway (AID 743066; calls by dose curve; further: on the % scale 0 is the no-effect control and ±100 the full control effect)
[7] = target: Estrogen receptor (Homo sapiens) (UniProt P03372); test: qHTS assay to identify small molecule agonists of the estrogen receptor alpha (ER-alpha) signaling pathway (AID 743075; calls by dose curve; further: potency means the concentration at half of the fitted maximal effect; on activation: on the % scale 0 is the no-effect control and ±100 the full control effect)
[8] = qHTS assay to identify small molecule antagonists of the estrogen receptor alpha (ER-alpha) signaling pathway using the BG1 cell line (AID 743080; calls by dose curve;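 further: BG1 cells stimulated with 17beta-estradiol alongside compound; nearly all actives have a fitted effect of over 25% in size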; further: potency means the concentration at half of the fitted maximal effect; on activity change, negative = inhibition: on the % scale 0 is the no-effect control and ±100 the full control effect); conditions: BG1Luc4E2 ERE-luciferase antagonist mode, luminescence; activity change, negative = inhibition: at 70.3 µM (top of the series)
Procedure, shortened: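 BG1-Luc-4E2 cells (endogenous full-length ER-alpha, 4xERE luciferase) hormone-starved 5 days in charcoal-stripped FBS, plated 4,000/well for 24 h, then compound plus 17beta-estradiol for 21.5 h at 37 C; ONE-Glo luminescence read.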

[9] = target: Aromatase (Homo sapiens) (UniProt P11511); test: qHTS assay to identify aromatase inhibitors (AID 743083); further: nearly all actives have a fitted effect of over 55% in size; further: potency means the concentration at half of the fitted maximal effect
[10] = qHTS assay for identifying genotoxic compounds that show differential cytotoxicity against isogenic chicken DT40 cell lines with known DNA damage response pathways - Rad54/Ku70 mutant cell line (AID 743015); further: nearly all actives have a fitted effect of over 60% in size; further: potency means the concentration at half of the fitted maximal effect
[11] = target: Androgen receptor (Homo sapiens) (UniProt P10275); test: qHTS assay to identify small molecule agonists of the androgen receptor (AR) signaling pathway using the MDA cell line (AID 743040; further: on the % scale 0 is the no-effect control and ±100 the full control effect; nearly all actives have a fitted effect of over 20% in size)
Procedure, shortened: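 After a 5 h incubation at 37C and 0% CO2, MDA-kb2 reporter cells were dosed with compounds in DMSO and kept 16 h under the same conditions. Luciferase activity was then read as luminescence with ONE-Glo.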

[12] = qHTS assay to identify small molecule antagonists of the thyroid receptor (TR) signaling pathway (AID 743065); further: nearly all actives have a fitted effect of over 55% in size; further: potency means the concentration at half of the fitted maximal effect
Procedure, shortened: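 Antagonism measured as loss of luciferase signal in GH3 cells stably carrying a TRE-luciferase reporter, co-treated with compound and T3 (1 nM final) for 23.5 h at 37 C. Viability was read in the same well by CellTiter-Fluor.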

[13] = qHTS assay to identify small molecule antagonists of the estrogen receptor alpha (ER-alpha) signaling pathway using the BG1 cell line - cell viability counter screen (AID 743081);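 further: compound given together with 17beta-estradiol as the ER stimulus; on the % scale 0 is the no-effect control and ±100 the full control effect; nearly all actives have a fitted effect of over 45% in size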
[14] = target: Androgen receptor (Homo sapiens) (UniProt P10275); test: qHTS assay to identify small molecule agonists of the androgen receptor (AR) signaling pathway (AID 743036; active means well fitted activation curve with a large enough effect in the signal ratio in the repeat runs, with a control signal flat, not every such curve was filed as active; inconclusive means weak or mixed curves, or effect the other way; inactive means no such curve, though single readings can be large or run the other way; the % refers to the signal ratio; further: on the % scale 0 is the no-effect control and ±100 the full control effect)
Procedure, shortened: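 In this Tox21 qHTS, 2,000 HEK293 AR-bla cells per well were incubated with compounds for 16 h at 37C and 5% CO2. Fluorescence intensity was recorded 2 h after adding LiveBLAzer B/G FRET substrate at room temperature.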

[15] = target: Androgen receptor (Homo sapiens) (UniProt P10275); test: qHTS assay to identify small molecule antagonists of the androgen receptor (AR) signaling pathway using the MDA cell line (AID 743042; further: on the % scale 0 is the no-effect control and ±100 the full control effect; nearly all actives have a fitted effect of over 55% in size)
Procedure, shortened: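 Antagonist mode: compounds plus R1881 agonist added to MDA-kb2 AR-luc cells, incubated 16 h at 37C. Luciferase reporter luminescence quantified, with multiplexed CellTiter-Fluor readout for cell viability.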

[16] = target: Estrogen receptor (Homo sapiens) (UniProt P03372); test: qHTS assay to identify small molecule agonists of the estrogen receptor alpha (ER-alpha) signaling pathway using the BG1 cell line (AID 743079); conditions: BG1Luc4E2 cells, ERE-luciferase agonist, 22 h; activation: at 70.3 µM (top of the series); further: nearly all actives have a fitted effect of over 20% in size; further: potency means the concentration at half of the fitted maximal effect
[17] = qHTS assay to identify small molecule antagonists of the estrogen receptor alpha (ER-alpha) signaling pathway - cell viability counter screen (AID 743074; calls by dose curve;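 further: HEK293 cells carrying ER-alpha-UAS-bla reporter stimulated with 17beta-estradiol; nearly all actives have a fitted effect of over 45% in size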; further: potency means the concentration at half of the fitted maximal effect)
[18] = target: Estrogen receptor (Homo sapiens) (UniProt P03372); test: qHTS assay to identify small molecule antagonists of the estrogen receptor alpha (ER-alpha) signaling pathway (AID 743069; active means well fitted curve in the direction sought with a large enough effect in the signal ratio in the repeat runs, not every such curve was filed as active; inconclusive means weak or mixed curves, or effect the other way; inactive means no such curve, though single readings can be large or run the other way; the % refers to the signal ratio; further: potency means the concentration at half of the fitted maximal effect)
Procedure, shortened: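 Compound effects are measured against 17beta-estradiol stimulation in HEK293 cells with a UAS-controlled beta-lactamase reporter for ER-alpha. Exposure lasts 18 hr at 37C; LiveBLAzer B/G FRET substrate follows for 2 hr at room temperature.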

Androgen receptor (Homo sapiens), sequence (P10275 whole entry, looked up): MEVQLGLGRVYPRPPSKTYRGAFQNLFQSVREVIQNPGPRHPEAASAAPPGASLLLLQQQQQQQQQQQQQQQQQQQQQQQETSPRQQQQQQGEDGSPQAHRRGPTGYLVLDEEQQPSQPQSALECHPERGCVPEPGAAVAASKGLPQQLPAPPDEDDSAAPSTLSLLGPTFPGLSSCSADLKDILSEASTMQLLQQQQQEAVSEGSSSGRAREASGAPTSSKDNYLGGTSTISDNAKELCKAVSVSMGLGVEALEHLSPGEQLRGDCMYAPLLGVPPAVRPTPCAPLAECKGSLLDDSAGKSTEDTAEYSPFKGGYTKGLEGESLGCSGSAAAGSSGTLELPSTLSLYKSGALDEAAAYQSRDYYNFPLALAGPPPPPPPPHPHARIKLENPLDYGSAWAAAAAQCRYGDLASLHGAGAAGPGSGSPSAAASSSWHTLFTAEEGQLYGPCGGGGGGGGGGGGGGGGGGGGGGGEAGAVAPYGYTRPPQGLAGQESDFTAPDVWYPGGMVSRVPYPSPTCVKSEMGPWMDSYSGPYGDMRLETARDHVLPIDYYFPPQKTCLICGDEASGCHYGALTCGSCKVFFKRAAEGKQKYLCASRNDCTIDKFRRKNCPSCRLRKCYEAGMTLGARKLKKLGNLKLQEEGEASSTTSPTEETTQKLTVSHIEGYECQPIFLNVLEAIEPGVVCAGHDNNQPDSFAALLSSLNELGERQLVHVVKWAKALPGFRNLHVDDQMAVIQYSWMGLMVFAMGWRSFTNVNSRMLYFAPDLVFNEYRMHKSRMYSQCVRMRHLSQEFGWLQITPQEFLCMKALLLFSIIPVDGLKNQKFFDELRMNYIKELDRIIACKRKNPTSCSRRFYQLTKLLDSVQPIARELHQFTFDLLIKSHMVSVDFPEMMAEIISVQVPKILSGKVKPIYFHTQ
Estrogen receptor (Homo sapiens), sequence (P03372 whole entry, looked up): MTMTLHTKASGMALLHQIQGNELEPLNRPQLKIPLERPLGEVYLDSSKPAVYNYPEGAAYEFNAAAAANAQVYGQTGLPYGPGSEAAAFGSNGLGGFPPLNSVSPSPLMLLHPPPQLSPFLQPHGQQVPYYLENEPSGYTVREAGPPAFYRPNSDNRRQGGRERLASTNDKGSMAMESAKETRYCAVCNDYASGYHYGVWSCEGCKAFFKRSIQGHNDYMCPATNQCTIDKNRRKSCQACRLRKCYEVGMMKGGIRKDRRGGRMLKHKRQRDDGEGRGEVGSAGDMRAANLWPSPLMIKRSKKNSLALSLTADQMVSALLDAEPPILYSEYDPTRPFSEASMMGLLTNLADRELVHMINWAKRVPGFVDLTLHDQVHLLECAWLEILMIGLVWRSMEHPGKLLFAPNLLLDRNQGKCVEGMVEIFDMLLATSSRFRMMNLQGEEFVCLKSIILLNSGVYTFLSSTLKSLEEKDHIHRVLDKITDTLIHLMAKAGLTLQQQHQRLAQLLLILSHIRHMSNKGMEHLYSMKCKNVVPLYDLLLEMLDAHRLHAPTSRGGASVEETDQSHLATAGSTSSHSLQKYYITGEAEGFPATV
Aromatase (Homo sapiens), sequence (P11511 whole entry, looked up): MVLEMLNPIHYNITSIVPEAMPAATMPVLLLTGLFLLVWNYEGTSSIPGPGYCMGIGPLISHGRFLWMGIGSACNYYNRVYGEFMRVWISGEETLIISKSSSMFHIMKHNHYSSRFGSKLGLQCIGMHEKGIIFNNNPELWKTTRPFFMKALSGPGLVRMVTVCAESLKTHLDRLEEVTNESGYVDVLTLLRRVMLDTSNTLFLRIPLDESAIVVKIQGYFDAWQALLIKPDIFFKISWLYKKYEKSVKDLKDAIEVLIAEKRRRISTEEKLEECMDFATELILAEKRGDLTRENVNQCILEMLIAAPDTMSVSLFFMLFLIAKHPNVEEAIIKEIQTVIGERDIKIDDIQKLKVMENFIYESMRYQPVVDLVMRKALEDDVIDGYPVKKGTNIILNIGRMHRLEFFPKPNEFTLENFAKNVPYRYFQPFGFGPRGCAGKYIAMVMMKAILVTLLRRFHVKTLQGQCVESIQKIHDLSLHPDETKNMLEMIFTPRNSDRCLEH

CN(C)c1ccc(N=Nc2ccccc2C(=O)O)cc1
active: Potency [5] 15.4 µM | Potency [9] 54.5 µM
inactive: Potency [1] | Potency [2] | Potency [3] | Potency [4] | Potency [6] | Potency [7] | Potency [8]

c1cc(OCC2CO2)cc(OCC2CO2)c1 (stereo unspecified)
active: Potency [1] 0.856 µM | Potency [2] 0.0763 µM | Potency [10] 1.36 µM | Potency [5] 19.2 µM | Potency [12] 7.63 µM
inactive: Potency [11] | Potency [4] | Potency [6] | Potency [7] | Potency [13]

CN(C)CCCN1c2ccccc2Sc2ccc(C(F)(F)F)cc21
active: Potency [1] 7.5 µM | Potency [2] 8.41 µM | Potency [10] 11.9 µM | Potency [5] 9.44 µM | Potency [12] 10.6 µM
inactive: Potency [7] | Potency [8] | Potency [13] | Potency [9]

CN1CCN(C2Cc3ccccc3Sc3ccc(Cl)cc32)CC1 (stereo unspecified)
inactive: outcome [14] | Potency [11] | Potency [15] | Potency [7] | Potency [16] | Potency [8] | Potency [13]
active: Potency [1] 5.96 µM | Potency [2] 6.68 µM | Potency [10] 9.44 µM | Potency [5] 9.44 µM

CC(C)(C)c1cc(/C=C2\SC(=N)NC2=O)cc(C(C)(C)C)c1O
active: Potency [1] 43.3 µM | Potency [2] 61.1 µM | Potency [10] 17.2 µM | Potency [3] 49 µM | Potency [5] 21.7 µM | Potency [12] 13.7 µM | Potency [17] 54.9 µM
inactive: Potency [13]

C=C1C(C)(C)[C@@]2(Cl)C(Cl)[C@]1(Cl)C(Cl)(Cl)C2(Cl)Cl (stereo partly specified)
active: Potency [1] 47.7 µM | Potency [2] 6.73 µM | Potency [10] 23.9 µM | Potency [5] 26.8 µM | Potency [12] 23.9 µM | Potency [9] 60 µM
inactive: outcome [14] | Potency [11] | Potency [4] | Potency [15] | Potency [6] | Potency [13]

CC(=O)OC(OC(C)=O)c1ccc([N+](=O)[O-])o1
active: Potency [1] 19.7 µM | Potency [2] 5.54 µM | Potency [10] 15.6 µM | Potency [3] 22.3 µM | Potency [5] 13.9 µM | Potency [12] 13.9 µM | Potency [9] 17.5 µM
inactive: Potency [6]

C[n+]1c2cc(N)ccc2cc2ccc(N)cc21 (tested in a mixture with another compound)
inactive: Potency [11] | Potency [17]
active: Potency [1] 5.96 µM | Potency [2] 1.68 µM | Potency [10] 2.66 µM | Potency [12] 6.68 µM | Potency [9] 18.8 µM

CCO[Si](CCCSSSSCCC[Si](OCC)(OCC)OCC)(OCC)OCC
inactive: Potency [4] | Potency [6] | Potency [18] | Potency [7] | Potency [16] | Potency [8] | Potency [13] | Potency [9]
active: Potency [2] 61.2 µM | Potency [10] 38.6 µM

C/C=C/C(=O)Oc1c(CCCCCC(C)C)cc([N+](=O)[O-])cc1[N+](=O)[O-]
inactive: Potency [6]
active: Potency [1] 3.44 µM | Potency [2] 3.44 µM | Potency [10] 2.43 µM | Potency [3] 7.76 µM | Potency [4] 7.7 µM | Potency [5] 12.2 µM | Potency [12] 3.86 µM | Potency [18] 4.9 µM [inconclusive] | Potency [9] 15.4 µM

O=C(c1ccccc1)c1cc(Cl)ccc1O
active: Potency [7] 58.5 µM [activator] | activation [16] 22.1%
inactive: Potency [1] | Potency [2] | Potency [10] | Potency [4] | Potency [12] | Potency [6] | Potency [17] | Potency [8] | Potency [13]

O=C(NO)c1ccccc1
active: Potency [2] 44.9 µM | Potency [10] 50.4 µM | Potency [5] 26 µM | Potency [12] 41.2 µM
inactive: Potency [11] | Potency [4] | Potency [15] | Potency [9]

O[C@@H](c1cc(C(F)(F)F)nc2c(C(F)(F)F)cccc12)[C@H]1CCCCN1
active: Potency [1] 4.73 µM | Potency [2] 4.73 µM | Potency [10] 5.31 µM | Potency [3] 23.9 µM | Potency [5] 5.96 µM | Potency [17] 23.9 µM | Potency [7] 26.8 µM [inconclusive] | Potency [16] 2.37 µM | Potency [9] 23.7 µM
inactive: Potency [8] | Potency [13]

CC(C)(c1cc(Br)c(O)c(Br)c1)c1cc(Br)c(O)c(Br)c1
active: Potency [1] 57.9 µM | Potency [2] 60.9 µM and 64.9 µM | Potency [10] 51.6 µM | Potency [3] 54.8 µM | Potency [5] 27.2 µM
inactive: Potency [4] | Potency [6] | Potency [13]

O=C1Nc2ccc(Cl)cc2[C@@](C#CC2CC2)(C(F)(F)F)O1
active: Potency [1] 26.6 µM | Potency [2] 26.6 µM | Potency [10] 21.1 µM | Potency [8] 33.5 µM | Potency [9] 23.7 µM
inactive: Potency [4] | Potency [17] | Potency [7] | Potency [13]
